High-throughput results deposited in PubChem by National Center for Advancing Translational Sciences (NCATS).
VP16 counter – counter-screen for ROR gamma inhibitors: Gal4-VP16 reporter; 3.5% of 310,000 active; Potency, µM (highest dose often 53.6 µM), usual class: inhibitors; Drosophila S2 Gal4-VP16 UAS-luciferase, luminescence, 20 h;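 note: Gal4-VP16 expression switched on by copper sulfate through the metallothionein promoter; nearly all actives have a fitted effect of over 50% in size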
SW480 rereplic – inducers of DNA re-replication in SW480 colon cancer cells | SW480 DNA re-replication, Hoechst DNA content imaging, 48 h | Potency, µM (titrated, usually from 46.1 µM), actives largely listed as activators | 1.8% of 340,000 active; note: nearly all actives have a fitted effect of over 55% in size
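SW480 cells exposed to compounds for 48 hr at 37 C, 5% CO2, then Hoechst-stained 40 min. Nuclear DNA content imaged by fluorescence scanning (405 nm excitation, 500-530 nm emission); re-replication scored as increased high-intensity nuclei.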
Chronic BCR inh – blocks chronic active B-cell receptor signaling. 0.05% of 340,000 active. ABC-DLBCL IkBa-CBG/CBR reporter, luminescence ratio, 4 h. Potency, µM (top dose mostly 46.1 µM), most hits filed as inhibitors; active = well fitted inhibition curve with a large enough effect in the signal ratio, with a control signal flat, not every such curve was filed as active; inconclusive = small, poorly fitted or top-dose-only effect, or effect the other way, or a change in a side signal; the % refers to the signal ratio
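Doxycycline induced both beetle luciferases in TMD8 lymphoma cells; IKK-driven degradation limits the IkappaBalpha-fused green signal, while red luminescence normalises for cell number and nonspecific effects. Compounds tested up to 46 uM, 4 hrs.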
Giardia killer – kills Giardia lamblia. Giardia lamblia trophozoite viability. activity change, % at 7.66 µM, hits read low. 0.15% of 340,000 active. AID 540267; in the data active = activity change below about -80%; inconclusive = between about -30% and that limit;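 note: parasites exposed to compound for two days anaerobically before the ATP read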
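Giardia lamblia trophozoites (100 cells/well) were incubated with compounds for 48 h at 37 deg C under anaerobic conditions. Viability was read as ATP content by one-step luminescence after 15-30 min at room temperature.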
MCF10A rereplic – DNA re-replication induction in MCF 10a cells; MCF 10A DNA re-replication, Hoechst nuclear intensity, 48 h; Potency, µM (series often up to 46.1 µM), most hits filed as activators; 2.9% of 350,000 active; AID 624296; note: nearly all actives have a fitted effect of over 50% in size
RORg inh – inhibitors of mouse ROR gamma transcriptional activity. P51450. Drosophila S2 Gal4-RORgamma UAS-luciferase reporter, 20 h. Potency, µM (highest dose often 53.6 µM), actives largely listed as inhibitors. 5.4% of 310,000 active; note: nearly all actives have a fitted effect of over 60% in size
Target sequence (P51450 whole entry, looked up, the tested form may be a part): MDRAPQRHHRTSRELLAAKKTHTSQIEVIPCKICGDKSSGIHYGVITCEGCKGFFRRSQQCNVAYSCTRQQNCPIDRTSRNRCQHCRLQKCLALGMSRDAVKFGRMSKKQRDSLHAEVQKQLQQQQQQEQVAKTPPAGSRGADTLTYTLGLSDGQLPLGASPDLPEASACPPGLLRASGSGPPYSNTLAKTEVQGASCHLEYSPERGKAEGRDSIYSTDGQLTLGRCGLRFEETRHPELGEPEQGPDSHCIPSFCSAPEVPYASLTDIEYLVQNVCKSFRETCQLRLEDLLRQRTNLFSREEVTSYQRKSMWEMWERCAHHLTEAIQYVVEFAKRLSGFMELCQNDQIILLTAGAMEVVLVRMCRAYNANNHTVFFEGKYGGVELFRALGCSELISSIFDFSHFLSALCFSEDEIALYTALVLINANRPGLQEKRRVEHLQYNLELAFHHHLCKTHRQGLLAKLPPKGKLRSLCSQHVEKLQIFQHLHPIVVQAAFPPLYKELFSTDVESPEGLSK
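Stably transfected Drosophila Schneider cells are the test system, with ROR gamma fused to Gal4 and luciferase under UAS control; luminescence is read after 20 hr of 700 uM copper sulfate induction at ambient temperature.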
Of the large screens only hits and unclear results are named; the others gave an inactive call. Rows were chosen to be rich in hits. Some 8.3% of all compounds tested hit in one or more screens of this group. Unless noted, calls come from the whole dose curve; as a rule, active = well fitted curve in the direction sought with a large enough effect; inconclusive = small, poorly fitted or top-dose-only effect, or another doubt; inactive = no such curve, though single readings can be large; an effect the other way counts as inactive or inconclusive.

Oc1ccc(/C=N/Nc2nccnc2Cl)cc1	Chronic BCR inh inconclusive
CCOC(=O)c1cc2nc(OCC)nc(OCC)c2[nH]1	none (no result: VP16 counter, Chronic BCR inh, RORg inh)
Cc1cccc(NC(=S)NNC(=S)NC2CCCCC2)c1C	VP16 counter inconclusive, Chronic BCR inh inconclusive, RORg inh 12.6µM
CCCn1c(-c2ccc(F)cc2)nc2c(NCC(C)(C)CN(C)C)nc(C)nc21	none (no result: SW480 rereplic, Chronic BCR inh, Giardia killer, MCF10A rereplic)
O=C(CNC(=O)c1ccc(F)cc1)N/N=C/c1cc(Br)ccc1OCc1ccccc1	SW480 rereplic inconclusive, Chronic BCR inh inconclusive, Giardia killer inconclusive
COc1ccc(OCC(=O)Nn2c(-c3ccc(OC)cc3)nc3ccccc3c2=O)cc1	VP16 counter 10µM, RORg inh inconclusive
CSCCC(NS(=O)(=O)c1cccc(C(F)(F)F)c1)C(=O)N(C)CCOc1ccc(Cl)cc1 (configuration not stated)	SW480 rereplic 5.8µM, Chronic BCR inh inconclusive, MCF10A rereplic inconclusive (no result: VP16 counter, RORg inh)
O=C(Nc1cccc(C(F)(F)F)c1)Nc1ccc(N2CCCC2)c(S(=O)(=O)Nc2ccccc2Cl)c1	VP16 counter 11µM, SW480 rereplic inconclusive, Chronic BCR inh inconclusive, MCF10A rereplic 4.6µM, RORg inh inconclusive
CCN(CC)CCCN=Cc1c(O)n(-c2cccc(C)c2)c(=O)c2ccccc12	SW480 rereplic inconclusive
O=C(CNC(=O)c1ccccc1F)NCCc1ccccc1F	Chronic BCR inh inconclusive (no result: VP16 counter, RORg inh)
CC1CCC(O)C/C1=C\C=C1/CCCC2(C)C1CCC2C(C)/C=C/C(C)C(C)C (configuration not stated)	VP16 counter inconclusive, SW480 rereplic inconclusive, MCF10A rereplic 21µM, RORg inh inconclusive (no result: Chronic BCR inh, Giardia killer)
CCOc1cc(C(=O)Nc2cc(C)ccn2)cc(OCC)c1OCC	VP16 counter inconclusive, Chronic BCR inh inconclusive, MCF10A rereplic inconclusive, RORg inh 16µM
COc1ccc(CNC(=O)CCC2N=C3c4ccccc4N=C(SCc4cccc(F)c4)N3C2=O)cc1 (configuration not stated)	none (no result: VP16 counter, SW480 rereplic, Giardia killer, MCF10A rereplic, RORg inh)
N/C(=N\c1nc2ccccc2o1)NC(=O)c1cccc(Cl)c1	SW480 rereplic 4.1µM, Chronic BCR inh inconclusive
Cc1ccc(/C=C2/NC(=O)N(Cc3ccc(Br)cc3)C2=O)o1	VP16 counter inconclusive, SW480 rereplic inconclusive, MCF10A rereplic 16.4µM, RORg inh inconclusive
Nc1nc2sc3c(c2cc1C(=O)N1CCOCC1)CCCC3	RORg inh inconclusive
CC(CN1CCOCC1)OC(=O)c1ccc(Br)cc1 (configuration not stated)	VP16 counter inconclusive, SW480 rereplic inconclusive, Chronic BCR inh inconclusive, MCF10A rereplic inconclusive, RORg inh 2µM
O=C(CCCN1C(=O)/C(=C/c2ccccc2Cl)SC1=S)NNC(=O)c1ccncc1	VP16 counter 10µM, Chronic BCR inh inconclusive, MCF10A rereplic 13µM, RORg inh inconclusive
CCCCN(C(=O)CNC(=O)c1ccco1)C(C(=O)NC1CCCC1)c1ccc(OC)cc1 (configuration not stated)	none
CCN(CC(=O)NCc1ccc(F)cc1)C(=O)CN1CCN(c2ccc(OC)cc2)CC1	none
CN(C)c1ccc(-c2nnc(-c3ccccc3F)o2)cc1	VP16 counter inconclusive, Chronic BCR inh inconclusive, RORg inh 11µM
Cc1nc(NC2CCCCC2)c2nc(-c3ccccc3)n(C(C)CN(C)C)c2n1 (configuration not stated)	RORg inh 10µM (no result: SW480 rereplic, Chronic BCR inh, Giardia killer, MCF10A rereplic)
O=c1c2c3c(sc2n(CCN2CCCCC2)c(=O)n1Cc1ccco1)CCCCC3	SW480 rereplic inconclusive, MCF10A rereplic 12.6µM
CCOC(=O)C1=C(C)N=C2SC(C(=O)OC)=CC(=O)N2C1c1ccc(OC)cc1 (configuration not stated)	VP16 counter inconclusive, RORg inh 1.8µM
COc1cc(N)c(Cl)cc1C(=O)OCC(=O)N(C)C1CCCCC1	none (no result: VP16 counter, RORg inh)
O=C(CCN1C(=O)/C(=C/c2ccccc2Cl)SC1=S)N1CCCC1	SW480 rereplic 14.6µM, MCF10A rereplic inconclusive, RORg inh 8.91µM
Cc1cc(C)cc(NC(=O)Cn2c(=O)oc3cc(S(=O)(=O)N4CCC(C)CC4)ccc32)c1	VP16 counter inconclusive, SW480 rereplic inconclusive, Giardia killer inconclusive, MCF10A rereplic 16.4µM
COC(=O)[C@@]1(Cc2ccccc2)[C@H]2c3cc(C(=O)N(C)C)n(Cc4cc(C)n(C)n4)c3C[C@H]2CN1C(=O)c1ccccc1	none (no result: SW480 rereplic, Chronic BCR inh, Giardia killer, MCF10A rereplic)
CC(C)c1nnc(NC(=O)CSc2nnc(-c3ccco3)o2)s1	VP16 counter 17.8µM, Chronic BCR inh inconclusive, RORg inh 11.2µM
C=CCN=C1S/C(=C/c2cccc([N+](=O)[O-])c2)C(=O)N1CC=C	none
Cc1ccc(COc2ccccc2-c2cc(C(=O)N/N=C/c3cccnc3)[nH]n2)cc1	VP16 counter inconclusive, Chronic BCR inh inconclusive, MCF10A rereplic 8.2µM
CC(C)(C)/C(O)=C/c1nc2ccccc2[nH]c1=O	none
NC(=O)c1ccc(SCC(=O)OCC(=O)NCc2ccco2)c([N+](=O)[O-])c1	none (no result: VP16 counter, RORg inh)
C=CCn1c(CSc2ccc(C)cc2)n[nH]c1=S	VP16 counter 14µM, RORg inh 4µM
COc1cc(C2C3C(=O)N(c4ccc(F)cc4)C(=O)C3ON2c2ccccc2)ccc1O (configuration not stated)	MCF10A rereplic 14.1µM
Cc1ccc(-c2nc(CN3CCCC(C(=O)N4CCOCC4)C3)c(C)o2)cc1 (configuration not stated)	none
CC(C)C(=O)NC(=O)[C@@H]1CCCN1C(=O)/C=C/c1ccccc1	none
CCOC(=O)C(CC)/C(C)=N/NC(=O)c1ccc([N+](=O)[O-])cc1 (configuration not stated)	VP16 counter inconclusive, RORg inh 13µM
Cc1c(O)ccc2c(CN3CCN(C/C=C/c4ccccc4)CC3)cc(=O)oc12	none
COc1ccc(C2=Nn3c(nnc3-c3ccccc3OC)SC2)cc1OC1CCOC1 (configuration not stated)	SW480 rereplic 1.03µM, Chronic BCR inh 8.2µM, MCF10A rereplic 1.3µM (no result: VP16 counter, RORg inh)
COc1ccc(-c2cc(C(=O)Nc3ccccc3O)c3ccccc3n2)cc1OC	SW480 rereplic inconclusive
Cc1cccc(NC(=O)c2sc3nc(-c4ccccc4)cn3c2C)n1	Chronic BCR inh inconclusive
O=C1C=C(c2ccc3cc[nH]c3c2)C[C@@H](c2ccc3c(c2)OCO3)C1	SW480 rereplic inconclusive, MCF10A rereplic 21µM (no result: VP16 counter, RORg inh)
C/C(=N\NC(=O)c1ccco1)c1ccc(NC(=O)c2cccs2)cc1	Chronic BCR inh inconclusive, RORg inh inconclusive
Cc1cc(C)nc(SCc2ccc(C(=O)N/N=C/c3ccccn3)cc2)n1	VP16 counter 14.1µM, RORg inh 7.08µM
O=C(Nc1cccc(Cl)c1N1CCCC1)c1ccc(Br)o1	MCF10A rereplic inconclusive, RORg inh inconclusive
COc1ccc(/C=C/c2noc(-c3ccccc3O)n2)cc1	VP16 counter inconclusive, Chronic BCR inh inconclusive, RORg inh inconclusive
C(=N\Nc1nc(N2CCOCC2)nc(N2CCOCC2)n1)/c1ccco1	none (no result: SW480 rereplic, Giardia killer, MCF10A rereplic)
Cc1ccc2c(CC(=O)OCC(=O)N(CC(C)C)c3c(N)n(Cc4ccccc4)c(=O)[nH]c3=O)coc2c1	SW480 rereplic 6.5µM, MCF10A rereplic inconclusive (no result: VP16 counter, RORg inh)
